An excerpt weighted towards active compounds, which were near 19% of everything screened.
IL1B secr inh – inhibitors of inflammasome signaling (IL-1 beta secretion); THP-1 LPS/ATP IL-1B secretion, AlphaLISA, 16 h; stronger effect = lower value; activity change, % at 57.5 µM; actives 4.7% (n = 360,000); AID 743279; in the data active means activity change below about -50%; inconclusive means mostly about -30% to -49%
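THP-1 cells pretreated 1 hr with compounds (up to 57.5 uM final), then stimulated with LPS (250 ng/mL final) plus ATP (1.25 mM final); secreted IL-1B measured by AlphaLISA after 16 hr, decreased signal indicating inhibition.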
HT1080 IDH1KD tx – HT-1080 IDH1 knockdown cell toxicity (counter line) | AID 686971 | actives 2% (n = 360,000) | Potency, µM (doses to about 46.1 µM), without a hit: top-dose activity, negative = toxicity, most hits filed as cytotoxic | HT-1080 IDH1 knockdown viability, ATP luminescence, 48 h;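 further: potency means the concentration at half of the fitted maximal effect; 0% = DMSO wells and -100% = cell-free medium wells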
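Cytotoxicity counter-line: IDH1KD HT-1080, 48 h, CellTiter-Glo. Curves classed by r2, magnitude and activity.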
TDP1 cell CPT – DT40-hTDP1 cell growth loss with CPT. actives 12% (n = 420,000). Potency, µM (highest dose often 46.2 µM), for the others: top-dose activity change, negative = growth inhibition, hits mostly inhibitors. chicken DT40 Tdp1-/-;hTDP1 cells + 20 nM CPT, ATP luminescence, 48 h; further: potency means the concentration at half of the fitted maximal effect; nearly all actives have a fitted effect of over 55% in size
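Chicken DT40 Tdp1-/- cells stably complemented with human TDP1 were seeded at 400 cells/well in medium containing 20 nM camptothecin, exposed to pin-transferred compounds, and grown at 37 °C for at least 48 hr. Viability was read as ATP luminescence.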
HT1080NT lethal – kills 2HG-producing HT-1080-NT fibrosarcoma cells; HT-1080-NT fibrosarcoma viability, CellTiter-Glo ATP luminescence, 48 h; Potency, µM (highest dose often 46.1 µM), without a hit: at the top dose activity, negative = less viability, actives largely listed as cytotoxic; actives 1.6% (n = 360,000);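 further: NT is the 2HG producing partner of a matched IDH1 knockdown line; potency means the concentration at half of the fitted maximal effect; 0% = DMSO-treated cells and -100% = media-only wells without cells; nearly all actives have a fitted effect of over 55% in size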
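750 cells/well, RPMI + 5% FBS; 2 h settle, compound pin-transfer, 48 h at 37 degrees C. CellTiter-Glo 10 min RT, luminescence. Normalized to DMSO and media-only wells.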
TDP1 cell noCPT – qHTS for Inhibitors of human tyrosyl-DNA phosphodiesterase 1 (TDP1): qHTS in cells in absence of CPT; DT40 Tdp1-/- hTDP1 cells, no CPT, ATP luminescence, 48 h; actives 15% (n = 420,000); Potency, µM (series often up to 46.2 µM), for the others: at the highest dose activity change, negative = growth inhibition, hits mostly inhibitors; further: potency means the concentration at half of the fitted maximal effect; nearly all actives have a fitted effect of over 55% in size
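Growth kinetics read by CellTiter-Glo luminescence after ≥48 hr at 37 °C. Cells: DT40 Tdp1-/- stably carrying human TDP1, 400 per well, compound exposure in the absence of CPT (DMSO vehicle).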
The depositor's hits bear a star; ? = inconclusive; . = no result given. Unless noted, the call rests on the fitted dose curve; in most records, active means well fitted curve in the direction sought with a large enough effect; inconclusive means small, poorly fitted or top-dose-only effect, or another doubt; inactive means no such curve, though single readings can be large; an effect the other way counts as inactive or inconclusive. Unless noted, on the % scale 0 is the no-effect control and ±100 the full control effect.

SMILES	IL1B secr inh	HT1080 IDH1KD tx	TDP1 cell CPT	HT1080NT lethal	TDP1 cell noCPT
Cc1cc(C)n(-c2nc(NCCCN(C)C)c3c4c(sc3n2)COC(C)(C)C4)n1	-62*	-25%	0%	-14%	?
COCCCNC(=O)CCCCn1c(=O)c2ccccc2n(CC(=O)Nc2ccc(C)cc2C)c1=O	.	.	-3%	.	0%
Cc1ccnc(NC(=O)/C=C/c2cccs2)c1	-98*	?	?	?	12µM*
COC(=O)[C@]12CCCCC=C1N(CCc1ccc(OC)c(OC)c1)C(=O)[C@H](CC(=O)NCCC(C)C)C2	?	-13%	?	-14%	?
CCN(CC)CCN1c2ccccc2Sc2ccccc21	0	6%	?	-9%	?
CN(C)CCCNc1nc2cc(-c3ccccc3CO)sc2c(=O)n1C	0	29%	-16%	25%	-2%
CC(C)(c1ccccc1)c1ccc(OCC(O)CN2CCCC2)cc1 (stereo not drawn)	-67*	?	?	?	?
CCn1cc2c(n1)-c1c(oc(C(=O)Nc3cccc(C(F)(F)F)c3)c1C)CC2	.	.	-21%	.	-27%
COC(=O)[C@]12CCCCC=C1N(Cc1ccc(Cl)cc1Cl)C(=O)[C@H](CC(=O)NCC13CC4CC(CC(C4)C1)C3)C2	24	0%	2%	16%	-18%
CC(Oc1ccc(Br)cc1)C(=O)Nc1nc(-c2ccccn2)cs1 (stereo not drawn)	-99*	?	4.6µM*	?	3.3µM*
CCN(CC)CCNc1ncnc2c1sc1nc(N3CCCC3)c3c(c12)CC(C)(C)OC3	-75*	18µM*	?	16µM*	?
Cc1cn2c(=O)c(S(=O)(=O)NC(C)c3ccccc3)c(C)nc2s1 (stereo not drawn)	.	.	-6%	.	5%
Cc1cccnc1NC(=O)COc1ccc2oc3c(c2c1)CCCC3	0	-18%	-23%	-4%	?
COC(=O)c1ccc(C23CC4(C2)[C@H](CN(CC2CCCCC2)[C@@H]4c2ccccc2)C3c2ccc(Cl)nc2)cc1 (stereo partly drawn)	-10	-1%	?	-5%	?
CN(c1ccccc1)S(=O)(=O)c1ccc(Cl)c(C(=O)NCc2ccco2)c1	19	10%	?	4%	?
COc1ccccc1N1CCN(C(=O)c2ccc(-c3nc4ccccc4s3)o2)CC1	13	-18%	23µM*	-20%	16µM*
O=[N+]([O-])c1ccc(C2=NN(CCO)C(=Nc3ccc(OC(F)(F)F)cc3)SC2)cc1	-63*	15µM*	18µM*	?	21µM*
Cc1nc2c(OCc3cccc(Cl)c3)cccn2c1N(C)Cc1cccs1	-20	?	21µM*	?	16µM*
O=C(CCN1C(=O)C2C3CCC(C3)C2C1=O)Nc1cccc(Cl)c1 (stereo not drawn)	2	-4%	-3%	0%	0%
COC(=O)NC(=C(Cl)Cl)S(=O)(=O)c1ccccc1	-118*	-3%	6.5µM*	-2%	10µM*
Cc1ccc(Cc2c(-c3cccc(Br)c3)nc3cc(C)c(Br)c(C)n23)cc1	0	-4%	?	-1%	?
Cc1cc(C)cc(N(CC(=O)N/N=C/c2ccncc2)S(=O)(=O)c2ccccc2)c1	-54*	-4%	-27%	-1%	-27%
COCCn1c(SCC(=O)Nc2cccc(C)n2)nnc1-c1ccco1	16	11%	2%	16%	0%
CCOC(=O)N(C)c1c(CC)nc2c(OCc3ccccc3C)cccn12	11	5%	?	4%	15µM*
CN1c2ccsc2/C(=N/NC(=O)c2c(F)cccc2F)CS1(=O)=O	12	3%	-14%	-1%	-13%
SMILES	IL1B secr inh	HT1080 IDH1KD tx	TDP1 cell CPT	HT1080NT lethal	TDP1 cell noCPT
CCc1ccccc1Nc1nc(N)nc(COC(=O)C2CCN(C(=O)c3ccc(F)cc3)CC2)n1	15	-25%	2%	-2%	?
CC(=O)N1CCCc2cc(S(=O)(=O)N(CC(C)C)CC(C)C)ccc21	0	-29%	26µM*	-23%	?
CC(C)C(=O)Nc1ccc(NC(=O)c2cccc(F)c2)cn1	-60*	15%	-12%	26%	?
Cc1ccc(Cn2c(C(C)Nc3nc(-c4ccc(Cl)cc4)cs3)nc3cc(C(=O)NCCCO)ccc32)cc1 (stereo not drawn)	30	-13%	10µM*	-18%	8.2µM*
Cc1cccc(C)c1OCC(=O)Nc1cccc(S(=O)(=O)N2CCCCCC2)c1	-5	-5%	21µM*	-14%	21µM*
CCOc1ccc(CNC(=S)N/N=C\c2ccc([N+](=O)[O-])cc2)cc1	-2	-3%	16µM*	-1%	8.2µM*
CCCCNC(=S)N(C)/N=C/c1c(F)c(F)c(F)c(F)c1F	-104*	-6%	-1%	-4%	?
COc1ccc(S(=O)(=O)NCCc2nnc3ccc(SCc4cccnc4)nn23)cc1	-16	2%	-4%	8%	-4%
Cn1c(=O)c2c(nc(NCC3CCCO3)n2Cc2cccc(Br)c2)n(C)c1=O (stereo not drawn)	0	-23%	?	-1%	15µM*
CC1CCCCN1C(=O)c1ccc(OC2CCN(S(=O)(=O)N(C)C)CC2)cc1 (stereo not drawn)	-9	?	?	-17%	10µM*
CCCOc1ccc(-c2nc(N3CCN(CC)CC3)c3ccccc3n2)cc1	-57*	2%	?	-6%	29µM*
O=C(Nc1ccc(Oc2ccccc2)cc1)C1CCN(S(=O)(=O)c2ccccc2)CC1	.	.	?	.	9.2µM*
CCOC(=O)C1CCCN(CC(=O)Nc2c(C(=O)OC)[nH]c3ccc(Br)cc23)C1 (stereo not drawn)	24	?	16µM*	?	21µM*
CCn1c(=O)cc(OCC(=O)N2CCc3ccccc32)c2ccccc21	-23	3%	-2%	14%	-14%
O=C(NCCN1C(=O)S/C(=C\c2ccc(F)cc2)C1=O)c1cccc(S(=O)(=O)N2CCOCC2)c1	0	-28%	23µM*	-20%	16µM*
Cn1nc(C(=O)OCC(=O)c2ccc(Br)cc2)c2ccccc2c1=O	4	6%	-7%	0%	-12%

High-throughput results from PubChem BioAssay.
